Laboratory results published in PubChem BioAssay.
Calls of active or inactive are those of the source. Unless noted, how the calls were made is not given here.

Legend:
[1] = tested on: Wnt5a (protein binding on small-molecule microarray); experiment: small molecules binding Wnt5a protein – biophysical, small-molecule microarray, 635/667 nm fluorescence, primary screen (AID 1142); settings: 635 nm fluorescence, higher = more signal;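 further: fluorescence read at 667 nm with signal to noise per printed feature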
[2] = ATP-based viability of Huh7 replicon cells – cell-based, CellTiter-Glo luminescence, basal, 48 h, cytotoxicity control for HCV replication inhibitor project, primary screen (AID 1143); settings: higher = more signal, called active from +8 up or from −8 down;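 further: Huh7 hepatoma cells carrying a hepatitis C replication reporter with no stimulus; test concentration not given here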
[3] = Pseudomonas biofilm growth suppression – PAO1 strain, BacTiter-Glo luminescence, LB-PBS, primary screen (AID 1144); settings: P. aeruginosa PAO1 biofilm, 12 h, higher = more signal
[4] = basal CRE-LacZ reporter activity in PC12 – cell-based, unstimulated, primary screen (AID 1145); settings: no forskolin, luminescence, 4.5 h, higher = more signal, called active from +8 up or from −8 down
[5] = forskolin-driven CRE-LacZ activity in PC12 – cell-based, CRE-LacZ reporter, forskolin-stimulated, primary screen (AID 1146); settings: luminescence, 4.5 h, higher = more signal, called active from +8 up or from −8 down;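 further: PC12 cells with 6xCRE LacZ reporter stimulated by forskolin 10 µM; beta-galactosidase reporter signal reflecting CREB driven transcription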
[6] = target: Streptavidin (Streptomyces avidinii) (UniProt P22629); experiment: compounds binding control protein streptavidin – biophysical, small-molecule microarray, 635/667 nm fluorescence, artefact control for SMM compound annotation, primary screen (AID 1147); settings: higher = more signal;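 further: signal reflects streptavidin binding to arrayed compounds as a control protein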
[7] = probe aInhba binding on compound microarray – biochemical, small-molecule microarray, 635/667 nm fluorescence, primary screen (AID 1148); settings: higher = more signal;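 further: score merges 667nm spot fluorescence with signal-to-noise for antibody binding to printed compounds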
Torsin-1A (Homo sapiens) [8] = target: Torsin-1A (Homo sapiens) (UniProt O14656); experiment: TOR1A wild-type binding on microarray – cell lysate, small-molecule microarray, lysate, 635/667 nm, primary screen (AID 1149); settings: COS7 hTOR1A-WT lysate, 635 nm fluorescence, higher = more signal
Torsin-1A (Homo sapiens) [9] = target: Torsin-1A (Homo sapiens) (UniProt O14656); experiment: torsin A mutant lysate binding on microarrays – cell lysate, small-molecule microarray, COS7 lysate, 635/667 nm fluorescence, primary screen (AID 1150); settings: COS7 hTOR1A mutant lysate, 635 nm fluorescence, higher = more signal;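 further: score pools 667 nm emission and signal to noise measuring lysate protein binding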
[10] = tested on: Sonic hedgehog protein (Shh); experiment: Sonic hedgehog microarray binding compounds – biochemical, small-molecule microarray, 635/667 nm fluorescence, primary screen (AID 1151); settings: 635 nm fluorescence, higher = more signal;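 further: Shh protein binding to compounds spotted on small-molecule microarray slides; score combines spot fluorescence intensity with signal-to-noise across triplicate slides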

Sequence of Torsin-1A (Homo sapiens) (O14656 whole entry, looked up): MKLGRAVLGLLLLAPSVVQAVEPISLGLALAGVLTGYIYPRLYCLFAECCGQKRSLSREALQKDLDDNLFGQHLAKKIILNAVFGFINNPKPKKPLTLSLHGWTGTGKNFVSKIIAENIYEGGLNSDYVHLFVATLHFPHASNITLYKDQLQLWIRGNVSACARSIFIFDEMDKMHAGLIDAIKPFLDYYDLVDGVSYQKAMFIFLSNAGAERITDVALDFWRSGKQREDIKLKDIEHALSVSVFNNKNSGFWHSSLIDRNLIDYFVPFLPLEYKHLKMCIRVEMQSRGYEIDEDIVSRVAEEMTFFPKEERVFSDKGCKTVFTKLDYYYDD
Sequence of Streptavidin (Streptomyces avidinii) (P22629 whole entry, looked up): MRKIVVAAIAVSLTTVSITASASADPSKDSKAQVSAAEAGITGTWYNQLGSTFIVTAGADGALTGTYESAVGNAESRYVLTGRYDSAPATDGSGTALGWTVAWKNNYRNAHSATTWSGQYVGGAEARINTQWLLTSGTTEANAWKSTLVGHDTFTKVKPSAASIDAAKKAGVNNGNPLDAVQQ

Structure (SMILES)	composite z-score [1]	z-score [2]	z-score [3]	z-score [4]	z-score [5]	composite z-score [6]	composite z-score [7]	composite z-score (Torsin-1A (Homo sapiens) [8])	composite z-score (Torsin-1A (Homo sapiens) [9])	composite z-score [10]
CCCCC(=C=CC[C@@H](O)c1cccc(OCCO)c1)C[C@@H](O)COCc1ccccc1	-0.225	-2.51 (inactive)	-0.279 (inactive)	6.81 (inactive)	-0.731 (inactive)	-0.577	-0.05	-0.387	-0.444	0.362
Cc1ccc(S[C@]2(C(=O)NC3CC3)CC(=O)N(Cc3cc(C(F)(F)F)cc(C(F)(F)F)c3)[C@@H]2c2ccc(CO)cc2I)cc1	0.272	-0.636 (inactive)	0.141 (inactive)	-0.0243 (inactive)	1.16 (inactive)	0.389	0.532	-0.597	0.409	1.14
CO[C@H]1O[C@H](CO)[C@@H](OC(=O)Nc2ccccc2)[C@@H]2OC(=O)[C@H](Cc3ccccc3)C/C=C/C[C@@H](Cc3ccccc3)C(=O)O[C@@H]12	0.399	-3.81 (inactive)	-0.805 (inactive)	0.512 (inactive)	-1.36 (inactive)	0.564	-0.0762	0.527	0.348	1.62
COCCCNC(=O)[C@@H]1c2ccccc2C(=O)N(Cc2cc(C(F)(F)F)cc(C(F)(F)F)c2)[C@H]1c1ccc(CO)cc1	0.128	-0.334 (inactive)	0.608 (inactive)	0.288 (inactive)	-0.613 (inactive)	-0.587	0.502	0.47	0.7	0.395
C=CCNC(=O)[C@@H]1[C@H]2C(=O)O[C@H](c3ccccc3)[C@H](c3ccccc3)N2[C@H](c2ccc(O)cc2)[C@@]12C(=O)Nc1ccc(C#CC3(O)CCCCCC3)cc12	0.179	-0.794 (inactive)	-0.817 (inactive)	-1.69 (inactive)	-0.361 (inactive)	-0.932	-0.128	0.16	0.781	1.11
CN(C)C(=O)[C@]1(Cc2ccccc2CN=[N+]=[N-])N=C(c2ccc(OCCCO)cc2)O[C@@H]1c1ccccc1N=[N+]=[N-]	0.397	-3.07 (inactive)	-0.406 (inactive)	-0.79 (inactive)	-0.969 (inactive)	1.34	0.177	0.0095	0.25	-0.946
C=CC[C@@]1(C(=O)O)N=C(c2ccc(OCCCO)cc2)O[C@@H]1c1ccccc1CN=[N+]=[N-]	0.229	-1.9 (inactive)	-1.6 (inactive)	-0.183 (inactive)	-1.13 (inactive)	1.93	-0.0736	-0.0975	0.884	0.582
CCCCC(=C=CC[C@@H](O)c1ccc(OCCO)cc1)C[C@@H](O)c1ccccn1	0.158	-1.31 (inactive)	0.412 (inactive)	14.6 (active)	-0.0387 (inactive)	-0.0544	0.0569	0.634	0.51	1.48
CC(C)C[C@H]1NC(=O)[C@H](Cc2ccccc2)NC(=O)[C@@]23C(=O)N[C@@H](Cc4ccccc4)C2[C@H](C)[C@@]2(C)O[C@H]2C3/C=C/C/C=C\CNC1=O (stereo not given in full)	0.116	-1.29 (inactive)	0.338 (inactive)	0.67 (inactive)	0.105 (inactive)	0.494	-0.0552	0.471	0.855	0.889
C=CCOC(=O)[C@H]1[C@@H]2C(=O)O[C@@H](c3ccccc3)[C@@H](c3ccccc3)N2[C@@H](c2ccc(OCCOC(=O)[C@@H]3C[C@@H]4C(=O)N[C@@H](Cc5ccccc5)C(=O)N4[C@@H]3c3ccc(O)cc3)cc2)[C@]12C(=O)Nc1ccccc12	0.5	0.247 (inactive)	-0.661 (inactive)	0.679 (inactive)	-0.158 (inactive)	0.537	-0.0762	0.83	0.8	1.03
C=C(CC1([C@@H](NP(=O)(c2ccccc2)c2ccccc2)[C@H]2C[C@@H]2CCN(C(=O)OCC)S(=O)(=O)c2ccc(C)cc2)CC1)c1ccccc1	0.302	-3.37 (inactive)	0.83 (inactive)	-0.196 (inactive)	0.108 (inactive)	1.27	0.199	-0.423	0.0999	-1.18
COCCOC(=O)N1C(=O)[C@@]2(c3cc(C#CCC(C(=O)OC)C(=O)OC)ccc31)[C@H](C(=O)N1CCCCCCC1)[C@H]1C(=O)O[C@H](c3ccccc3)[C@H](c3ccccc3)N1[C@@H]2c1ccccc1OCCO	1.21	-5.66 (inactive)	-0.728 (inactive)	-0.475 (inactive)	-0.981 (inactive)	2.68	1.91	1.27	1.23	2.06
O=C1C2C=CC(C(O)c3cccs3)N(Nc3ccccc3)C2C(=O)N1c1ccccc1 (stereo not given)	0.114	-2.55 (inactive)	-0.991 (inactive)	-0.136 (inactive)	0.592 (inactive)	0.195	-0.0604	-0.372	-0.629	0.0003
C=CCC(OC(C)=O)[C@@H]1[C@@H](N(Cc2ccc(-c3cccc(C(F)(F)F)c3)o2)C(=O)Cc2ccc(OC)cc2)c2cc(OCCCO)ccc2N1C(=O)c1ccc2ccccc2n1 (stereo not given in full)	-0.162	-1.45 (inactive)	0.6 (inactive)	0.339 (inactive)	0.792 (inactive)	-0.356	0.0517	0.0833	-0.475	0.38
NCCCC[C@@H]1NC(=O)[C@H]2C[C@@H](C(=O)NCc3ccc(F)cc3)[C@@H](c3ccc(O)cc3)N2C1=O	-0.0979	0.12 (inactive)	-0.0714 (inactive)	0.143 (inactive)	0.421 (inactive)	0.829	0.0963	1.18	2.58	1.11
CC(=O)NCCCC[C@@H]1NC(=O)[C@@H]2C[C@H](C(=O)NCCCCCC[N+](C)(C)C)[C@H](c3ccc(O)cc3)N2C1=O	0.0463	0.159 (inactive)	0.795 (inactive)	-0.675 (inactive)	-0.293 (inactive)	-0.314	-0.105	0.0055	0.885	1.75
CN(C)CCCC[C@@H]1NC(=O)[C@@H]2C[C@H](C(=O)NCc3ccc(F)cc3)[C@H](c3ccc(O)cc3)N2C1=O	0.939	0.0109 (inactive)	-0.886 (inactive)	0.557 (inactive)	-0.636 (inactive)	-0.574	0.305	0.704	0.249	2.28
C=CC[C@]1(C(=O)NCc2ccccc2)COC(c2ccc(OCCCO)cc2)=N1	0.602	-3.63 (inactive)	0.271 (inactive)	1.38 (inactive)	-0.505 (inactive)	-0.479	0.0503	0.29	1.52	-0.88
COc1ccc([Si](C)(C)[C@H]2[C@H](CCn3cc([C@H](O)c4ccccc4)nn3)O[C@@]3(C(=O)N(C)c4c(Br)cc(C)cc43)[C@@H]2C)cc1	-0.0472	-4.01 (inactive)	-0.23 (inactive)	7.95 (inactive)	-1.66 (inactive)	-0.124	-0.208	0.877	0.19	0.964
COC(=O)[C@@]1(Cc2ccc(F)cc2)[C@H]2c3cc(C(=O)N(C)C)n(CCn4cc([N+](=O)[O-])nc4C)c3C[C@H]2CN1C(=O)c1ccccc1	0.453	0.278 (inactive)	-0.0864 (inactive)	-0.761 (inactive)	0.17 (inactive)	0.0438	0.234	-0.0611	0.373	-0.755
COc1ccc(CCNC(=O)[C@@]2(C)c3ccccc3C(=O)N(Cc3cc(C(F)(F)F)cc(C(F)(F)F)c3)[C@H]2c2ccc(CO)cc2)cc1	0.024	-5.45 (inactive)	0.603 (inactive)	1.18 (inactive)	-0.896 (inactive)	-0.404	-0.102	0.602	1.52	0.198
